# PubChem BioAssay (NCATS)
# Results filed as inconclusive are left out. Where a call stands in place of a potency, no number is given. The source made the active and inactive calls. The call rests on the fitted dose curve; in most records, active means well fitted curve in the direction sought with a large enough effect; inconclusive means small, poorly fitted or top-dose-only effect, or another doubt; inactive means no such curve, though single readings can be large; an effect the other way counts as inactive or inconclusive.
# Legend:
# [1] = biological target: Arylsulfatase A (Homo sapiens) (UniProt P15289); assay: qHTS screen for enhancers of Arylsulfatase A (ASA1): LOPAC Validation Assay (AID 720538); settings: outcome: dose series up to 57.5 µM
# Chain of Arylsulfatase A (Homo sapiens) (P15289 whole entry, looked up): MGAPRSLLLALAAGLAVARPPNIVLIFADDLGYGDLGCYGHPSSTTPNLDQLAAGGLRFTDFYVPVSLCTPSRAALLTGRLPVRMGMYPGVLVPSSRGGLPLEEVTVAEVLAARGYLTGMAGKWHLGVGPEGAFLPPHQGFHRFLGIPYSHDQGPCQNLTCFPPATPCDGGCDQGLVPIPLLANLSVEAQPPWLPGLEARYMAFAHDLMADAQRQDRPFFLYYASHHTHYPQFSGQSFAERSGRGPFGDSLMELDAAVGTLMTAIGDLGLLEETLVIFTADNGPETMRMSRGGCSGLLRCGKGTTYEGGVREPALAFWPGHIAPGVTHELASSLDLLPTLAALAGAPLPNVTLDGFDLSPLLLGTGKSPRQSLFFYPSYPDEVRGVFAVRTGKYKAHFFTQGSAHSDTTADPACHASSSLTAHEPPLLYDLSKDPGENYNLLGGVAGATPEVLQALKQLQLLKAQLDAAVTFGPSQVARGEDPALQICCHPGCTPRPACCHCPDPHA
# Summary of the method: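 MLD patient fibroblasts (SV40, ASA-I179S), 1536-well; adhere 6 hrs; cpd 48h, 37 degree C, 5% CO2; pNCS 0.5mM final in lysis buffer, 14h RT; stop 1N NaOH final; fluor. Ex525/Em598.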
# [2] = qHTS for compounds that reverse cellular toxicity of Amyloid beta (A-beta) peptide in yeast: LOPAC Validation Assay (AID 720559)
# Summary of the method: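 Medium dispensed, compounds pinned, A-beta yeast suspension added; plates held at 30 C for 48 hr; absorbance measured at 600 nm to gauge growth; values scaled between DMSO and FeCl3/clioquinol (equimolar) controls.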
# [3] = qHTS for Activators of Parkin Expression: LOPAC Validation Assay (NLuc Reporter) (AID 720572)
# Summary of the method: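 Cells harboring the Parkin-promoter coincidence reporter were treated for 24 h at seven concentrations. NLuc output was measured sequentially after the FLuc channel and scaled between DMSO and positive control values.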
# [4] = qHTS for Activators of Parkin Expression: LOPAC Validation Assay (FLuc Reporter) (AID 720573)
# Summary of the method: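 Cells seeded, 24 h; compounds pinned, 7-pt dose response; 24 h at 37 C/5% CO2; volume reduced; FLuc reagent 10 min RT; luminescence read. Normalization: DMSO = 0, positive control = 100%.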
# [5] = biological target: Tyrosine-protein kinase Yes (Homo sapiens) (UniProt P07947); assay: qHTS for small molecule inhibitors of Yes1 kinase: Primary Screen (AID 686947); further: nearly all actives have a fitted effect of over 60% in size; further: potency means the concentration at half of the fitted maximal effect
# Chain of Tyrosine-protein kinase Yes (Homo sapiens) (P07947 whole entry, looked up): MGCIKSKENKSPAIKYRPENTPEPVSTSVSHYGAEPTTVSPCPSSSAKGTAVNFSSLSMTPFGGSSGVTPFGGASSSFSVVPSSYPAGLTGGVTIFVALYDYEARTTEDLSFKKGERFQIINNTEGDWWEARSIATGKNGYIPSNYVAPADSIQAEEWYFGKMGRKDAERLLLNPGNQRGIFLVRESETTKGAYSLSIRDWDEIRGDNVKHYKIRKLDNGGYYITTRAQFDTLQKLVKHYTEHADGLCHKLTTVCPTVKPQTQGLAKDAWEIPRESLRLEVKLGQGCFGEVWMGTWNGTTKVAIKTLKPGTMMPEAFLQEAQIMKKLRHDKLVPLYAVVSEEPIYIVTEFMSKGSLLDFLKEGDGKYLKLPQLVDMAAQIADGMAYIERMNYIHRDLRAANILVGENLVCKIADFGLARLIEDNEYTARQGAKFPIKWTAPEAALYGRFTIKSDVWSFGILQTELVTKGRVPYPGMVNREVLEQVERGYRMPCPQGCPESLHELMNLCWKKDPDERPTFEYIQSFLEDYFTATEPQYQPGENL
# Summary of the method: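 In this qHTS format, inhibition is expressed relative to DMSO controls with enzyme (maximum) and without enzyme (minimum). The 60 min room-temperature reaction uses 0.1 mM ATP, with ADP detected by luminescence.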
# [6] = qHTS for small molecule inhibitors of Yes1 kinase: Counter Assay (AID 686950);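 further: no kinase present so only ADP-Glo detection of a fixed ADP amount is tested; luminescence from ADP-Glo reporting ADP in a fixed ATP and ADP mixture; series mostly up to about 77 µM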
# Summary of the method: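 Measuring interference with ADP-Glo, the assay ran 60 min at room temperature on an ATP/ADP mix lacking enzyme. Values were normalized to ATP-plus-ADP (maximum) and ATP-only (minimum) DMSO controls.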
# [7] = biological target: Nuclear receptor ROR-gamma (Homo sapiens) (UniProt P51449); assay: qHTS assay for small molecule antagonists of the retinoid-related orphan receptor gamma (ROR-gamma) signaling pathway (AID 651802); further: nearly all actives have a fitted effect of over 60% in size; further: potency means the concentration at half of the fitted maximal effect
# Chain of Nuclear receptor ROR-gamma (Homo sapiens) (P51449 whole entry, looked up): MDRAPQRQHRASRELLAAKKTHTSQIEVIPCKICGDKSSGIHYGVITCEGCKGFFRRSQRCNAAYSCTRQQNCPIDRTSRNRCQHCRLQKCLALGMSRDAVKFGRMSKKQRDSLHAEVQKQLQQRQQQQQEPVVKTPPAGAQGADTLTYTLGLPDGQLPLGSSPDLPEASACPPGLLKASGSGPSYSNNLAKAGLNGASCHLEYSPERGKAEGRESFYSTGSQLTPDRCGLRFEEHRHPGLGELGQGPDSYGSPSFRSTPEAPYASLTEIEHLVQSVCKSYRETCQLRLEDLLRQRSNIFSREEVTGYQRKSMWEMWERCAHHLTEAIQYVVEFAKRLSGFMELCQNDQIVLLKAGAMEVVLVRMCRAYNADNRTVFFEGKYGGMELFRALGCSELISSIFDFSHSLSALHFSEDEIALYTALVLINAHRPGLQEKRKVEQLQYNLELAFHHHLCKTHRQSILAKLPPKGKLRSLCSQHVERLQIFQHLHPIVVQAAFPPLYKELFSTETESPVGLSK
# Summary of the method: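 Doxycycline-induced reporter activity in engineered CHO cells (TET-inducible ROR, RORE-LUC) was measured by luminescence after 16hr compound exposure at 37C.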
# [8] = qHTS for Inhibitors of Ubiquitin-specific Protease USP2a Using CHOP2 as the Reporter: K633 Counterscreen (AID 652168); further: series mostly up to about 57 µM
# Summary of the method: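 Detection-system control: fluorescence of K48-linked DiUb-4IQF substrate (100 nM as added) tracked over time, Ex 525/Em 598, with pinned compounds and no enzyme, in pH 8 Tris buffer containing beta-mercaptoethanol and 0.05% Chaps.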
# [9] = qHTS for Inhibitors of Ubiquitin-specific Protease USP2a Using CHOP2 as the Reporter: Cytotox Assay (AID 652170);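 further: HCT116 human colon cancer cells at 600 per well; series mostly up to about 46 µM; nearly all actives have a fitted effect of over 70% in size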
# Excerpt: Homeostasis of cellular proteins is maintained through a combination of synthesis and degradation. The pathway that accounts for the majority of protein degradation is the ubiquitin-proteasomal pathway. Ubiquitin (Ub) is highly conserved in all cells and the generation of a multi-Ub chain typically targets proteins for degradation by the proteasome. However, ubiquitination is highly reversible and dynamic. Deubiquitination, the reverse process, is catalyzed through the action of enzymes referred to as isopeptidases or deubiquitinating enzymes (DUBs). This group of enzymes is collectively responsible for maintaining adequate pools of free ubiquitin and regulating the ubiquitination status of cellular proteins. The class of DUBs referred to as the ubiquitin-specific proteases (USP) family functions endoproteolytically to cleave Ub chains from a wide range of protein substrates. […] This assays monitors cell proliferation by quantitating the amount of ATP present by luciferase, which in the presence of ATP converts pro-luciferin into the luminescent luciferin product. A compound that inhibits cell proliferation would result in a decrease in luminescence. […]
# 5 uL of HCT116 (600 cells/well) were plated into a 1536 well plate and then incubated for 6 hr at 37 deg C, 5% CO2. […] Then, 3 uL of Cell Titer Glo is added, the plate is left at RT for 10 min, before luminescence is detected using the ViewLux.
# [10] = biological target: Ubiquitin carboxyl-terminal hydrolase 2 (Homo sapiens) (UniProt O75604); assay: qHTS for Inhibitors of Ubiquitin-specific Protease USP2a Using CHOP2 as the Reporter: K484 Substrate (AID 652173);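 further: cleavage of internally quenched K48 di-ubiquitin substrate measured as rising fluorescence over time; nearly all actives have a fitted effect of over 70% in size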
# Chain of Ubiquitin carboxyl-terminal hydrolase 2 (Homo sapiens) (O75604 whole entry, looked up): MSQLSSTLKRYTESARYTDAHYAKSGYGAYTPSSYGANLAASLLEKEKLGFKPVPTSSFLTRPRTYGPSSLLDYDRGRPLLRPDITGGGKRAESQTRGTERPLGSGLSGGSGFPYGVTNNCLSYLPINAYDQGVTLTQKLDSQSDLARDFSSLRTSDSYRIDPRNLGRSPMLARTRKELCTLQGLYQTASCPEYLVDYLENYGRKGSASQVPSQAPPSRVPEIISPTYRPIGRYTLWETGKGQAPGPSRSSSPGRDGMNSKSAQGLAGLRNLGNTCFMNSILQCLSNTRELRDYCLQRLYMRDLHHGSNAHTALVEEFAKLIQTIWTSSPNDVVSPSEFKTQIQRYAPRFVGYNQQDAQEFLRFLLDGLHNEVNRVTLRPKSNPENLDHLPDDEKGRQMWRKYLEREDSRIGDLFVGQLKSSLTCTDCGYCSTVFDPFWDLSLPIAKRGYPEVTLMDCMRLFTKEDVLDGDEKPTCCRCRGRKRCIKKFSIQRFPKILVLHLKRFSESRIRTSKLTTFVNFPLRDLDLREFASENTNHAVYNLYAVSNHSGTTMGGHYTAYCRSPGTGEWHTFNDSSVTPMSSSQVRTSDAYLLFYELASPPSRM
# Excerpt: Homeostasis of cellular proteins is maintained through a combination of synthesis and degradation. The pathway that accounts for the majority of protein degradation is the ubiquitin-proteasomal pathway. Ubiquitin (Ub) is highly conserved in all cells and the generation of a multi-Ub chain typically targets proteins for degradation by the proteasome. However, ubiquitination is highly reversible and dynamic. Deubiquitination, the reverse process, is catalyzed through the action of enzymes referred to as isopeptidases or deubiquitinating enzymes (DUBs). This group of enzymes is collectively responsible for maintaining adequate pools of free ubiquitin and regulating the ubiquitination status of cellular proteins. The class of DUBs referred to as the ubiquitin-specific proteases (USP) family functions endoproteolytically to cleave Ub chains from a wide range of protein substrates. […] Confirmed qHTS active compounds were tested in orthogonal USP2 assays utilizing a di-ubiquitin substrate labeled with a quencher on one ubiquitin and a fluorescent compound on the other, i.e. the substrate has internally quenched fluorescence or IQF (Lifesensors). In the presence of active USP2, the diubiquitin (DiUb) is cleaved and the fluorescence at 598 nm increases. […] Upon inhibition of USP2, the fluorescence signal from cleaved substrate increases less over time than in the absence of an inhibitor. […]
smiles,measurement,setting,value
Cn1cnc2c(NCc3ccccc3)nc(NCCO)nc21,outcome,[1],inactive
same,outcome,[2],inactive
same,outcome,[3],inactive
same,outcome,[4],inactive
NC(N)=NCCCCN=C(N)N,outcome,[1],inactive
same,outcome,[2],inactive
same,outcome,[3],inactive
same,outcome,[4],inactive
COc1ccccc1N1CCN(CCN2C(=O)CC3(CCCC3)CC2=O)CC1,outcome,[1],inactive
same,outcome,[2],inactive
same,outcome,[3],inactive
same,outcome,[4],inactive
C[C@@H](O[C@H]1OCCN(Cc2n[nH]c(=O)[nH]2)[C@H]1c1ccc(F)cc1)c1cc(C(F)(F)F)cc(C(F)(F)F)c1,Potency,[5],inactive
same,outcome,[6],inactive
O=C(Oc1ccccc1)c1ccccc1O,Potency,[7],inactive
COc1cccc2c1[C@@H]1CN(CCCCn3c(=O)[nH]c4c(sc5ncc(-c6ccccc6)nc54)c3=O)C[C@@H]1CO2,outcome,[2],inactive
same,outcome,[3],inactive
same,outcome,[4],inactive
CC(C)(C)c1ccc(O)c(O)c1,Potency,[7],59.6 µM (active)
CC(=O)OC/C=C(C)/C=C/C=C(C)/C=C/C1=C(C)CCCC1(C)C,Potency,[7],inactive
O=C1NC(c2cccc([N+](=O)[O-])c2)=CCN1c1ccccc1O,outcome,[1],inactive
same,outcome,[2],inactive
same,outcome,[3],inactive
same,outcome,[4],inactive
O=[N+]([O-])c1ccc(-c2nc(-c3ccc(F)cc3)c(-c3ccncc3)[nH]2)cc1,outcome,[1],inactive
same,outcome,[2],inactive
same,outcome,[3],inactive
same,outcome,[4],inactive
CCN(CC)CCNC(=O)c1ccc(NS(C)(=O)=O)cc1,outcome,[1],inactive
CC(C)C(C)(C)C(C)(C)C(C)(C)S,Potency,[7],inactive
COc1cc(C=O)ccc1O,Potency,[7],inactive
Brc1ccc([C@H]2CN3CCSC3=N2)cc1,outcome,[2],inactive
same,outcome,[3],inactive
same,outcome,[4],inactive
CCCCC(CC)COC(=O)c1ccccc1C(=O)O (stereo not given),Potency,[7],inactive
O=C1NC(=O)/C(=C/c2ccc3c(c2)OC(F)(F)O3)S1,outcome,[1],inactive
same,outcome,[2],inactive
same,outcome,[3],inactive
c1ccc2occc2c1,Potency,[7],inactive
CN1CCC(Nc2ncc3ncnc(Nc4ccc(F)c(Cl)c4)c3n2)CC1,Potency,[5],3.45 µM (active)
same,outcome,[6],inactive
O=C(NO)c1ccccc1,Potency,[7],inactive
C[N+](C)(C)CCO,outcome,[1],inactive
same,outcome,[2],inactive
same,outcome,[3],inactive
same,outcome,[4],inactive
Oc1ccccc1,Potency,[7],inactive
COC(=O)C1=CO[C@@H](O)[C@@H]2C(CO)=CC[C@H]12,outcome,[1],inactive
same,outcome,[2],inactive
same,outcome,[3],inactive
same,outcome,[4],inactive
Clc1ccc2c(c1)N=C(N1CCNCC1)c1ccccc1N2,outcome,[1],inactive
same,outcome,[2],inactive
same,outcome,[3],inactive
same,outcome,[4],inactive
N[C@@H](Cn1ccc(=O)c(O)c1)C(=O)O,outcome,[1],inactive
same,outcome,[2],inactive
same,outcome,[3],inactive
same,outcome,[4],inactive
CN(C)c1cc2c(Nc3ccc4c(cnn4Cc4ccccc4)c3)ncnc2cn1,Potency,[5],0.207 µM (active)
same,outcome,[6],inactive
same,outcome,[1],inactive
same,outcome,[2],inactive
CCCC(=O)c1cc(O)c(O)cc1O,Potency,[7],inactive
Cc1nn(-c2ccccc2)c(C)c1/C=N/N1CCN(Cc2ccccc2)CC1,outcome,[1],inactive
same,outcome,[2],inactive
same,outcome,[3],inactive
same,outcome,[4],inactive
CC(=O)Nc1ccc(S(=O)(=O)Nc2cc(C)on2)cc1,outcome,[8],inactive
same,outcome,[9],inactive
same,outcome,[10],inactive
Nc1ncnc2n[nH]c(Nc3ccc(F)cc3)c12,outcome,[1],inactive
same,outcome,[2],inactive
same,outcome,[3],inactive
same,outcome,[4],inactive
C1=CC2C3C=CC(C3)C2C1 (stereo not given),Potency,[7],inactive
CC(C)N(CCC(=O)c1ccc2ccccc2c1)Cc1ccccc1,outcome,[1],inactive
same,outcome,[2],inactive
same,outcome,[3],inactive
same,outcome,[4],inactive
